Screening data: PubChem, National Center for Advancing Translational Sciences (NCATS)
The list is not random: actives were taken first. Their share in the collection is about 8.1%.
KB-V1 MDR tox = qHTS assay for MDR1-selective chemotherapeutics: Primary screen using the drug-selected MDR subline cells KB-V1 | 3.4% of 400,000 active | KB-V1 MDR cells viability, CellTiter-Glo, 72 h | Potency, µM (top dose mostly 46.1 µM), most hits filed as cytotoxic; further: on the % scale 0 is the no-effect control and ±100 the full control effect; nearly all actives have a fitted effect of over 60% in size
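Luminescent ATP read-out (CellTiter-Glo, 10 min) measures survival of drug-selected KB-V1 MDR cells after 72 h, 37 degrees C compound exposure. Medium: phenol-red-free DMEM, 10% FBS. Values from fitted concentration-response curves.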
MCF10A rereplic = A quantitative high throughput screen for small molecules that induce DNA re-replication in MCF 10a normal breast cells. AID 624296, 2012. 2.9% of 350,000 active. MCF 10A DNA re-replication, Hoechst nuclear intensity, 48 h. Potency, µM (doses to about 46.1 µM), for the others: top-dose activity, positive = re-replication, actives largely listed as activators; further: % of control where 0% means no effect; nearly all actives have a fitted effect of over 50% in size
ELG1 DNA repair = qHTS screen for small molecules that inhibit ELG1-dependent DNA repair in human embryonic kidney (HEK293T) cells expressing luciferase-tagged ELG1 | HEK293T ELG1-luciferase reporter, luminescence, 16 h; DNA damage induced by 5-fluorouridine | Potency, µM (series often up to 46.1 µM), inactives show at the highest dose activity change, negative = inhibition, usual class: inhibitors | AID 504467, 2011 | 2.3% of 330,000 active; further: on the % scale 0 is the no-effect control and ±100 the full control effect; nearly all actives have a fitted effect of over 55% in size
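In this reporter screen, reduction of luminescence relative to DMSO vehicle indicated activity. Compounds and 5-fluorouridine were added together to 2,000 cells per well, incubated for 16 hr at 37 °C, then developed with ONE-Glo.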
SW480 rereplic = A quantitative high throughput screen for small molecules that induce DNA re-replication in SW480 colon adenocarcinoma cells; SW480 DNA re-replication, Hoechst DNA content imaging, 48 h; Potency, µM (top dose mostly 46.1 µM), for inactives: top-dose re-replication activation, most hits filed as activators; 1.8% of 340,000 active; AID 624297, 2012; further: % of control where 0% means no effect; nearly all actives have a fitted effect of over 55% in size
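Image-based DNA-content assay: after two days of treatment, nuclei were labelled with the DNA dye Hoechst and imaged, and hits were compounds raising the count of nuclei showing high fluorescence intensity.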
KB-3-1 cytotox = qHTS assay for MDR1-selective chemotherapeutics: Primary screen using the parental adenocarcinoma cell KB-3-1; AID 1347075, 2019; Potency, µM (top dose mostly 46.1 µM), actives largely listed as cytotoxic; KB-3-1 viability, CellTiter-Glo ATP luminescence, 72 h; 1.4% of 400,000 active; further: on the % scale 0 is the no-effect control and ±100 the full control effect; nearly all actives have a fitted effect of over 60% in size
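Cells are dispensed, compounds pinned in, plates held at 37 °C for 72 h, then CellTiter-Glo is added and luminescence read after 10 minutes. Cell line: parental KB-3-1 in phenol-red-free DMEM, 10% FBS.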
* hit, by the source's call; i = inactive; ? = inconclusive; . = not tested or not shown; ! = a repeat was not active; [ ] = another dose, or the depositor's remark. The call rests on the fitted dose curve; in most records, active means well fitted curve in the direction sought with a large enough effect; inconclusive means small, poorly fitted or top-dose-only effect, or another doubt; inactive means no such curve, though single readings can be large; an effect the other way counts as inactive or inconclusive. Potency means the concentration at half of the fitted maximal effect.

SMILES	KB-V1 MDR tox	MCF10A rereplic	ELG1 DNA repair	SW480 rereplic	KB-3-1 cytotox
CC(=O)Nc1nc(C)c(-c2csc(Nc3ccccn3)n2)s1	i	?	?	1%	?
CC[n+]1c(/C=C(\C)SC)sc2ccccc21	i	-6%	6%	0%	i
COc1ccccc1CNC(=O)c1cc2cc(C)ccc2n1C	i	.	.	.	i
Cc1ccc(NC(=O)Cn2cc(S(=O)(=O)c3ccc(C)cc3)c(=O)c3cc4c(cc32)OCO4)cc1	i	.	.	.	i
Cn1nc(N)c2ncc(-c3ccc(Cl)cc3)nc21	7.3µM*	.	.	.	i
O=C(NNc1c(Cl)cccc1Cl)c1cccs1	i	-1%	10%	-14%	i
CCn1c(=O)c(=O)[nH]c2cc(C(=O)N3CCN(Cc4ccc5c(c4)OCO5)CC3)ccc21	i	5.2µM*	-6%	-33%	i
CS(=O)(=O)N1CCN(c2ccccc2NC(=O)c2cc3ccccc3o2)CC1	?	-2%	21µM*	-11%	i
O=S(=O)(NCCc1ccccc1)c1cccc2nsnc12	?	5.2µM*	-13%	?	i
COc1ccc(-c2cc(C(F)(F)F)n3ncc(C(=O)NCC4CCCO4)c3n2)cc1 (configuration not stated)	i	?	?	18%	i
COC(=O)c1cc(NC(=O)Nc2cccc(Cl)c2)ccc1Cl	23µM*	-2%	-1%	0%	i
COC(=O)c1cccc(NC(=O)NC(=O)c2ccc(Cl)cc2)c1	i	6%	?	18µM*	i
CS/C(=N\S(=O)(=O)c1cccs1)NC(=O)CSc1nc2ccccc2s1	i	12µM*!	2%	-5%	i
COC(=O)CN(C(=S)Nc1ccc(F)cc1)C1CC(=O)N(c2ccccc2)C1=O (configuration not stated)	i	-3%	17%	-1%	i
C/C(=N\Nc1nc2ccccc2[nH]1)c1ccc2c(c1)OCCO2	?	12%	?	11%	?
COc1ccc(S(=O)(=O)Cc2ccc(C(=O)NCc3cccnc3)o2)cc1	i	15%	15µM*	18%	?
CCOC(=O)c1c(-c2ccccc2)[nH]c2ccc(O)cc12	i	5%	-15%	-6%	i
O=C1CC(=Nc2ccc([N+](=O)[O-])cc2)NN1c1c(Cl)cc(Cl)cc1Cl	i	.	.	.	i
CCCCCCCCCCCCCCCCCCN(CCCCCCCCCCCCCCCCCC)c1ccccc1	i	.	.	.	i
COc1ccc(/C=N/NC(=O)c2sc3nc(C)cc(C)c3c2N)cc1	i	5.8µM*	16%	?	i
CCc1ccccc1NC(=O)CNC(=O)c1cccc(S(=O)(=O)N2CCN(Cc3ccccc3)CC2)c1	16µM*	8%	?	5%	?
CN(c1ccccc1)S(=O)(=O)c1cccc(NC(=O)c2cc(=O)c3ccccc3o2)c1	?	26µM*	15µM*	-1%	i
CC(OC(=O)Cn1ccccc1=O)C(=O)Nc1cc(Cl)cc(Cl)c1 (configuration not stated)	i	5%	13%	-16%	i
COc1ccccc1N(CC(=O)N/N=C(\C)c1cccc(Br)c1)S(C)(=O)=O	21µM*	-1%	-7%	-5%	i
COc1ccc(-c2cn3cccnc3n2)cc1Br	?	2%	?	-10%	?
O=Cc1c(Cl)nc2ccccn2c1=O	?	26µM*	16%	?	i
O=C(CCS(=O)(=O)c1ccc(Cl)cc1)Nc1cccc(S(=O)(=O)N2CCCCCC2)c1	21µM*	13%	.	-8%	i
CCN(CC)C(=O)[C@H]1C[C@H](CC(=O)NCc2cccc(C(F)(F)F)c2)C(=O)N2CCc3c([nH]c4cc(-c5ccco5)ccc34)[C@]12C	?	?	?	13%[9.22 µM]	15µM*
